Sampled rows, rich in hits. Any-hit rate of the full collection: about 2.3%.
TMEM16A inh – mouse TMEM16A channel inhibition, primary screen. AID 588511. normalized B-score (activity score, 25-100; higher = stronger inhibition) at 10 µM. HEK293 TMEM16A/YFP iodide influx fluorescence, ionomycin. Q8BHY3. 310,000 compounds, 1.2% hits;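 active means ratio plate-corrected score three or more library SD toward inhibition, starting fluorescence score within five deviations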;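 further: score derived from kinetic fluorescence span divided by baseline fluorescence per well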
ANO1 activ – activators or potentiators of mouse TMEM16A chloride channel; B-score at 10 µM; 340,000 compounds, 0.3% hits; HEK293 TMEM16A/YFP-H148Q/I152L, iodide quench fluorescence; hits give low values;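 active means fluorescence-ratio B-score plate-corrected deviation score at least 3 library SD below zero, with starting fluorescence score within 5 deviations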;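 further: channel opened by trigger with iodide after compound preincubation; score built on the fluorescence ratio of max minus min over baseline; more negative score means more quench and so TMEM16A activation or potentiation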
CHT allo act – allosterically activates the human high affinity choline transporter; Q9GZV3; AID 488977; CHT-expressing cells, membrane potential dye, choline EC20; hits give high values; LV-AA mutant CHT in HEK293 cells; B-score at 10 µM; 310,000 compounds, 0.49% hits;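 active means initial fluorescence not abnormally high and integrated response B-score, plate-corrected, over 3 SD above library mean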
Target sequence (Q9GZV3 whole entry, looked up): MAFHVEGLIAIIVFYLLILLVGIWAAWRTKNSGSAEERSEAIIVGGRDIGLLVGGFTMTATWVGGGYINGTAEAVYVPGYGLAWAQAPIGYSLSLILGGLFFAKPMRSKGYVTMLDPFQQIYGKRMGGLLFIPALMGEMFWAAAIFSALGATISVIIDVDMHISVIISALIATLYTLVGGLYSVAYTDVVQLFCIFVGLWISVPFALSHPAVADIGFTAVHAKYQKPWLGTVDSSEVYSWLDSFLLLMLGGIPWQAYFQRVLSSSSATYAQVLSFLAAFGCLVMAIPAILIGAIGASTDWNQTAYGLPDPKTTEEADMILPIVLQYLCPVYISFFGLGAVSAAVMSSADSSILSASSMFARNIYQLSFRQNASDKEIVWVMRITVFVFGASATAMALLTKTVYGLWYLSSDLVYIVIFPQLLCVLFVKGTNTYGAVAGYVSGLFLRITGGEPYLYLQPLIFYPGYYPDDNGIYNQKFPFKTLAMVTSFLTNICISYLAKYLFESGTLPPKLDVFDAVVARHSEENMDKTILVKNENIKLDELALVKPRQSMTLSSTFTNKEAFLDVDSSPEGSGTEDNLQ
CHT block – human CHT choline transport inhibition; CHT-expressing cells, membrane potential dye, choline response; hits give low values; B-score at 10 µM; 310,000 compounds, 0.86% hits; AID 488975;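 active means B-score over 3 SD under the library average, and starting fluorescence ratio not unusually high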;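 further: choline stimulus applied at its EC90 after an EC20 pre-addition; B-score computed on integrated fluorescence ratio after choline addition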
Starred values were filed as active, the others as inactive; i = inactive; . = not tested or not shown.

SMILES	TMEM16A inh	ANO1 activ	CHT allo act	CHT block
Cc1ccc(C(=O)N/C(=C\c2ccco2)C(=O)NCCN2CCOCC2)cc1C	i	i	i	i
CC(C)(C)C(=O)NC(=S)NNC(=O)c1ccc(-c2ccccc2)cc1	100*	-10*	i	i
COc1cc(/C=C/c2nc3ccccc3s2)cc(OC)c1O	i	-6.9*	i	i
O=C(O)CCC(=O)N1N=C(c2ccccc2)CC1c1ccc2c(c1)OCO2 (configuration not stated)	i	i	i	i
Cc1c(C(c2cccc([N+](=O)[O-])c2O)c2c(C)n(C)n(-c3ccccc3)c2=O)c(=O)n(-c2ccccc2)n1C	i	i	i	i
CCN(CC(=O)NCc1cccs1)C(=O)c1ccc(S(=O)(=O)Nc2ccccc2F)cc1	i	i	i	i
CC(C)c1cc(-c2cc(C(=O)NCc3ccccc3)on2)nc(NCC2CC2)n1	100*	-6.6*	i	i
N#CC(c1cccc(Cl)c1)c1ccc2c(C(F)(F)F)cc(C(F)(F)F)nc2n1 (configuration not stated)	100*	-4.8*	i	i
NNC(=O)c1cccn(Cc2ccc(Cl)cc2Cl)c1=O	i	-7.2*	i	i
COC(=O)C1=C(Nc2ccccc2NS(=O)(=O)c2ccc(C(F)(F)F)cc2Cl)CSC1	25*	i	i	i
CN(CC(=O)Nc1cc(S(=O)(=O)N2CCCCCC2)ccc1Cl)Cc1ccc2c(c1)OCO2	.	-14*	.	.
Cc1cc(C(=O)COC(=O)C2=COCCO2)c(C)n1-c1cccc(F)c1	i	i	i	i
Cc1c(C(=O)Nc2ccc(S(=O)(=O)N(C)C3CCN(C)CC3)cc2)oc2c(Cl)cccc12	i	i	i	i
COC(=O)/C=C/c1ccccc1CN1[C@@H](CC(=O)OC)c2ccccc2S1(=O)=O	.	i	.	.
CCCn1cnc2cc(NCc3cccs3)ccc21	i	i	i	i
O=[N+]([O-])c1ccc(OCc2nnc(-c3ccccc3)o2)cc1	100*	i	i	i
CCCCC1(c2ccc(F)cc2)NC(=O)N(CC(=O)Nc2ccc(N3CCOCC3)cc2)C1=O (configuration not stated)	.	i	.	.
CCOC(=O)C1(Cc2ccccc2C(F)(F)F)CCN(CCCn2cccn2)CC1	i	-6.6*	i	i
O=C(Cn1nnc(-c2ccc(F)cc2)n1)Nc1cccc(S(=O)(=O)N2CCCC2)c1	.	i	.	.
CC(NC(=O)Cc1ccc(-c2ccccc2)cc1)c1ccccc1 (configuration not stated)	i	-18*	i	i
O=C(NCCOc1ccccc1)C1=CC=CN2CCS(=O)(=O)N=C12	.	i	.	.
CCN(Cc1ccccc1)C(=O)COc1cc(=O)n(CC)c2ccccc12	i	i	i	i
Cc1c(C(N)=O)c(-c2ccccc2)nn1-c1ccccc1	i	i	i	i
C/C(=N\NC(=O)CC(C)C)c1ccc(Cl)c(Cl)c1	i	i	i	i
COc1cccc(CN(C)C(=O)CNC(=O)c2ccc(-c3ccccc3)cc2)c1OC	100*	i	i	i
SMILES	TMEM16A inh	ANO1 activ	CHT allo act	CHT block
C=CCN1C(=O)C(CC(=O)Nc2ccc(OC)cc2)N(Cc2ccco2)C1=S (configuration not stated)	i	-6.8*	i	i
CCCN(CCC)C(=O)Cn1c(=O)c2ccccc2n2c(=S)sc(-c3ccccc3C)c12	i	-7.6*	i	i
O=C(O)C(C(O)c1ccccc1)[n+]1ccccc1 (configuration not stated)	i	-20*	i	i
C[C@H]1CN([C@@H](C)CO)C(=O)c2cccc(NS(=O)(=O)c3ccc(Cl)cc3)c2O[C@@H]1CN(C)CC1CCCCC1	.	i	.	.
NS(=O)(=O)c1ccc(CCNCc2cc(Br)ccc2OCc2ccccc2)cc1	100*	i	i	i
CCCCN(C(=O)CSCC(=O)Nc1ccc(OC)cc1)c1c(N)n(CC(C)C)c(=O)[nH]c1=O	.	i	.	.
O=C(Nc1cccc(/C=C/c2ccccn2)c1)c1ccc(-n2cncn2)c([N+](=O)[O-])c1	25*	i	i	i
COc1ccc(Br)cc1/C=C/C(=O)NC(=S)Nc1ccc(Cl)c(C(=O)O)c1	i	i	i	i
Cc1cccc(OCC(=O)N(Cc2nnc(-c3ccccc3Cl)o2)C2CC2)c1	.	-29*	.	.
Cc1cccc(C)c1-n1cccc1/C=C1\SC(=S)N(c2cccc(C(=O)O)c2)C1=O	100*	i	i	i
CC(=O)c1ccc(N2CCN(C(=O)c3cc4c(s3)CCCC4)CC2)cc1	i	-37*	i	i
CC1(NC(=O)Cc2c(Cl)cccc2Cl)CCS(=O)(=O)C1 (configuration not stated)	.	i	.	.
CC(=O)Oc1c(C)cc(Cl)cc1C(=O)Nc1ccc([N+](=O)[O-])cc1Cl	100*	i	i	i
CCc1cccc(NC(=O)CN(c2ccc(C)cc2)S(=O)(=O)c2c(C)noc2C)c1	i	i	i	i
CCOC(=O)N1CCC(NC(=O)c2cc(COc3ccccc3SC)on2)CC1	i	i	i	i
COc1ccccc1CNS(=O)(=O)c1ccc(-c2cc(C)no2)cc1	i	i	6.4*	i
CCCCNC(=S)Nc1ccc2nc(N3CCN(CC)CC3)cc(C)c2c1	i	.	i	i
Cc1ccc(-n2[nH]c(C)c(/C=N/Nc3ccc([N+](=O)[O-])cc3[N+](=O)[O-])c2=O)cc1	100*	i	i	i

Screens as filed in PubChem BioAssay.
